# Values of other authors in PubChem BioAssay AID977611.
# Among all 3,900 compounds or so, about 3,900 (100%) were called active. The limit is not given here; nearly all actives have Kd up to about 4200 µM. So high a share suggests a set chosen from earlier hits. This is one part of the list. Where a SMILES comes first, the peptide text is derived from it. Non-standard residues stand in square brackets, D forms with d. Square brackets hold non-standard residues; d marks the D form. Residues, ends and D or L forms follow the SMILES beside them. Peptide text beside a SMILES is read from it. [ ]: non-standard residue; d: D form. Orn(CH(NH2)2) = NC(N)NCCC[C@H](N)C(=O)O
# Experiment: PubChem AID 977611
# Details: PDB protein-ligand complexes, literature Kd
compound,measurement,setting,value
CC[C@H](C)[C@H](NC(=O)[C@@H]1CCCN1C(=O)[C@H](CCC(=O)O)NC(=O)[C@H](Cc1ccc(O)cc1)NC(=O)[C@H](CC(=O)O)NC(=O)[C@@H]1CCCN1C(=O)[C@H](CC(N)=O)NC(=O)[C@@H]1CCCN1C(=O)[C@@H](NC(=O)[C@@H]1CCCN1C(=O)[C@@H]1CCCN1)C(C)C)C(=O)N[C@H](C=O)CCCNC(N)N (H-PPVPNPDYEPI[Orn(CH(NH2)2)]-aldehyde),Kd,"protein: Epidermal growth factor receptor kinase substrate 8-like protein 1 SH3 domain, PDB entry 2rol",24000 nM (active)
H-ARYGVSNTSINRK-OH,Kd,"protein: Protein HTP-1 P84L, PDB entry 4tzq",300 nM (active)
same,Kd,"protein: Protein HTP-2, PDB entry 4tzm",200 nM (active)
H-ATGSARSEGY-OH,Kd,"protein: WD repeat-containing protein 5, WDR5, PDB entry 4ewr",541 nM (active)
O=C(CCS)N1CCC(O)(c2ccc(Cl)c(C(F)(F)F)c2)CC1,Kd,"protein: CREB-binding protein, PDB entry 4i9o",1900 nM (active)
CC(C)C[C@H](NC(=O)CNC(=O)[C@H](CCCNC(N)N)NC(=O)[C@@H](N)CO)C(=O)N[C@@H](CCC(=O)O)C(=O)N[C@H](C(=O)N[C@@H](CO)C(=O)N[C@@H](Cc1cnc[nH]1)C(=O)N[C@@H](CCCNC(N)N)C(=O)N[C@@H](CC(C)C)C(=O)N[C@@H](C)C(=O)N1CCC[C@H]1C(=O)N[C@@H](Cc1c[nH]c2ccccc12)C(=O)O)C(C)C (H-S[Orn(CH(NH2)2)]GLEVSH[Orn(CH(NH2)2)]LAPW-OH),Kd,"protein: Telomeric repeat-binding factor 2, PDB entry 4m7c",750 nM (active)
H-SWVYSPLHYSA-OH,Kd,"protein: Talin FERM F3 domain, PDB entry 1y19",170 nM (active)
CC(C)C[C@H](NC(=O)[C@H](Cc1cnc[nH]1)NC(=O)[C@H](CCC(=O)O)NC(=O)[C@H](Cc1c[nH]c2ccccc12)NC(=O)[C@@H](NC(=O)[C@H](Cc1ccc(O)cc1)NC(=O)[C@@H](NC(=O)[C@H](C)NC(=O)[C@@H](N)CC(=O)O)[C@@H](C)O)[C@@H](C)O)C(=O)N[C@@H](C)C(=O)N[C@@H](Cc1c[nH]c2ccccc12)C(=O)N1CCC[C@H]1C(=O)O,Kd,"protein: The human ?-aminobutyric acid type A (GABAA), PDB entry 3d32",354 nM (active)
CSCC[C@H](N)C(=O)N1CCC[C@H]1C(=O)N1CCC[C@H]1C(=O)N[C@H](C(=O)N[C@@H](CC(C)C)C(=O)N1CCC[C@H]1C(=O)N[C@@H](Cc1cnc[nH]1)C(=O)N[C@@H](CCCNC(N)N)C(=O)N[C@@H](CC(=O)O)C(=O)N[C@@H](Cc1c[nH]c2ccccc12)C(=O)O)[C@@H](C)O (H-MPPTLPH[Orn(CH(NH2)2)]DW-OH),Kd,"protein: Peroxisomal membrane protein PAS20 (SH3 domain), PDB entry 1n5z",44000 nM (active)
CC(=O)N[C@H](C(=O)N[C@@H](CCC(N)=O)C(=O)NCC(=O)N[C@@H](CO)C(=O)NCC(=O)N[C@@H](C)C(=O)N[C@@H](Cc1ccccc1)C(=O)NCC(=O)N[C@@H](CCCNC(N)N)C(N)=O)C(C)C (Ac-VQGSGAFG[Orn(CH(NH2)2)]-NH2),Kd,"protein: Fab fragment of the mAb 106.3, PDB entry 3e8u",0.38 nM (active)
H-AAAFSFKKSFKLSGFSFK-OH,Kd,"protein: Ca2+-Calmodulin, PDB entry 1iwq",8.8 nM (active)
CC(=O)N[C@@H](CCCCN)C(=O)N[C@@H](CCCCN)C(=O)N[C@@H](CCCNC(N)N)C(=O)N[C@@H](Cc1ccc(O)cc1)C(=O)N[C@@H](CO)C(=O)N[C@@H](CCCNC(N)N)C(=O)N[C@@H](CCC(=O)O)C(=O)N[C@@H](Cc1ccccc1)C(=O)N[C@@H](CC(C)C)C(=O)N[C@@H](CC(C)C)C(=O)NCC(=O)N[C@@H](Cc1ccccc1)C(N)=O (Ac-KK[Orn(CH(NH2)2)]YS[Orn(CH(NH2)2)]EFLLGF-NH2),Kd,"protein: EUKARYOTIC TRANSLATION INITIATION FACTOR 4E, PDB entry 4aza",103 nM (active)
CC(C)C[C@H](NC(=O)[C@H](CCCNC(N)N)NC(=O)[C@H](CCCNC(N)N)NC(=O)[C@H](CCCCN)NC(=O)[C@H](C)NC(=O)[C@H](CO)NC(=O)CN)C(=O)N[C@@H](Cc1ccccc1)C(=O)NCC(=O)N[C@@H](CCC(=O)O)C(=O)O (H-GSAK[Orn(CH(NH2)2)][Orn(CH(NH2)2)]LFGE-OH),Kd,"protein: phospho-CDK2/cyclin A, PDB entry 1h28",300 nM (active)
